In ChEMBL document CHEMBL3988442, “University of Dundee, Small-Polar-MMV Screening Library” (2021):
For some of these results: Measured potencies and affinities stand elsewhere.

What was measured:
Parameters in all cases: scale not given: direction of the effect not stated beside the values
[1] = target: Protein translocase subunit SecA (Escherichia coli (strain K12)) (UniProt P10408); experiment: Assay to Identify E. coli SecA ATPase Inhibitors; assay type: functional; settings: 30 µM
[2] = target: T1, Ubiquitin-activating enzyme e1, putative (Leishmania donovani (strain BPK282A1)) (UniProt E9BSI1); experiment: Leishmania donovani Ubiquitin Activating Enzyme (LdE1); assay type: functional; settings: 30 µM
T1 sequence (whole entry): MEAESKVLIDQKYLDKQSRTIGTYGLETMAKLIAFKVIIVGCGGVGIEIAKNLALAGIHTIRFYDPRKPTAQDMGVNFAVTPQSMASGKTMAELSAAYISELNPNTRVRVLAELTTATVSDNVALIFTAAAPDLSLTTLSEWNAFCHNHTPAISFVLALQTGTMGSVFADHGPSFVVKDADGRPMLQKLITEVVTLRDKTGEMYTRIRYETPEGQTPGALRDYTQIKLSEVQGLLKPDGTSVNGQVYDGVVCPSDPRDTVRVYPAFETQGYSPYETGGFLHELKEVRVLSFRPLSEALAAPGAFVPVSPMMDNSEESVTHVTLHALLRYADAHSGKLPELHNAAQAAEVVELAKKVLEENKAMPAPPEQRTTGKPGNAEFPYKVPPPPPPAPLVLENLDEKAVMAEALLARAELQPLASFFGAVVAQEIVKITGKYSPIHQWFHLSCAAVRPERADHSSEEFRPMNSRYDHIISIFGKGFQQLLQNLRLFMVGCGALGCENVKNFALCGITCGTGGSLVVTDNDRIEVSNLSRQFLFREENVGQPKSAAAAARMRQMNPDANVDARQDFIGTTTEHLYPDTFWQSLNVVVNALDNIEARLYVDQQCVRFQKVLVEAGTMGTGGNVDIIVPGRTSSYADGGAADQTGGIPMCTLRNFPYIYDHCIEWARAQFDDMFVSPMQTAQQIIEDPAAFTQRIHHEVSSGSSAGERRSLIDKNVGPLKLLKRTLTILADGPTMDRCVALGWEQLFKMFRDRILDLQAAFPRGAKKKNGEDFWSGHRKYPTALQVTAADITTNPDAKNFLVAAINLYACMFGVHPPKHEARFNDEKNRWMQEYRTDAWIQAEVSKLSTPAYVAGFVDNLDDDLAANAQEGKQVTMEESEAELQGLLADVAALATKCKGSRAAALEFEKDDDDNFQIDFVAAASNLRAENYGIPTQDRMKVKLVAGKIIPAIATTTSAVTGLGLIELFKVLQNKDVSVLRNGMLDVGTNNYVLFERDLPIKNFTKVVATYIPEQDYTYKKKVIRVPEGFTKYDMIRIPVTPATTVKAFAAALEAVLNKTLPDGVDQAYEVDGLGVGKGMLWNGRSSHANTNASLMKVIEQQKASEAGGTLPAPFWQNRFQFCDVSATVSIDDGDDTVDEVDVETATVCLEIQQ

[3] = target: AMP-activated protein kinase, AMPK (Homo sapiens) (UniProt P54646+O43741+P54619+Q9UGJ0+Q9Y478+Q13131+Q9UGI9); experiment: AMP-dependent Kinase enzyme assay. An in vitro enzyme assay that detects ADP turnover that is directly proportional to AMPK activity. This uses naive AMPK that is activated during the assay with MK-8722; assay type: functional; settings: 30 µM
[4] = target: Sialic acid-binding Ig-like lectin 9 (Homo sapiens) (UniProt Q9Y336); experiment: Hs-Siglec9 ALPHAscreen SOP 20170721; settings: 10 µM
Sialic acid-binding Ig-like lectin 9 (Homo sapiens), sequence (Q9Y336 whole entry): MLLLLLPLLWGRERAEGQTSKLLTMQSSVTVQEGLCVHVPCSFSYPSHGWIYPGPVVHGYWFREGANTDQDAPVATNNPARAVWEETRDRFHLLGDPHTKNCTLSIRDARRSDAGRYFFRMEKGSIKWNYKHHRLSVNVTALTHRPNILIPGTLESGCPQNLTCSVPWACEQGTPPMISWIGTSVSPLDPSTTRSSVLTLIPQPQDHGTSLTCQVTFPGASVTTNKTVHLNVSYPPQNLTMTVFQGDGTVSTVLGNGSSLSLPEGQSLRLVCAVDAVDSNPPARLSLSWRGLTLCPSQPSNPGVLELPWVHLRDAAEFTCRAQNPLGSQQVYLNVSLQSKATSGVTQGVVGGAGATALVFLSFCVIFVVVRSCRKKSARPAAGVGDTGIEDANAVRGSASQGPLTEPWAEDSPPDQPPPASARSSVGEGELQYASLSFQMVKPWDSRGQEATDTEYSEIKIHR

Trypanosoma cruzi = experiment: Trypanosoma cruzi phosphomannomutase and mannose-1-phosphate guanylyltransferase assay; assay type: functional; settings: 10 µM
[5] = target: T2, Arginase-2, mitochondrial (Homo sapiens) (UniProt P78540); experiment: in vitro enzyme assay to detect the production of urea directly proportional to the activity of Arginase II; assay type: functional; settings: 33.3 µM; further: in the data most compounds retested in dose-response had high values
T2 sequence (whole entry): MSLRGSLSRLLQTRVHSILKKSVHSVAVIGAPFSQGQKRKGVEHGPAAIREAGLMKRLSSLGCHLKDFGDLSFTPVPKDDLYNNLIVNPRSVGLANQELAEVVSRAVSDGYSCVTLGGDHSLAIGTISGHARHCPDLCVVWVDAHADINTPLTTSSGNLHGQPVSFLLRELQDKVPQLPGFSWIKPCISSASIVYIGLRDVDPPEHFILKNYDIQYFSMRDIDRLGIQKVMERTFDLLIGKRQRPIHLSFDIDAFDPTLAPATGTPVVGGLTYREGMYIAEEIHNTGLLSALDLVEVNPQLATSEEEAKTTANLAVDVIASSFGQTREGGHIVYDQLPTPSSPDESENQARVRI

[6] = target: T3, Proteasome subunit beta (Trypanosoma cruzi) (UniProt O96673); experiment: Trypanosoma cruzi proteasome chymotrypsin-like activity (TcProtChymo) assay.; further: in the data most compounds retested in dose-response had high values; assay type: functional; settings: 9.37 µM
T3 sequence (whole entry): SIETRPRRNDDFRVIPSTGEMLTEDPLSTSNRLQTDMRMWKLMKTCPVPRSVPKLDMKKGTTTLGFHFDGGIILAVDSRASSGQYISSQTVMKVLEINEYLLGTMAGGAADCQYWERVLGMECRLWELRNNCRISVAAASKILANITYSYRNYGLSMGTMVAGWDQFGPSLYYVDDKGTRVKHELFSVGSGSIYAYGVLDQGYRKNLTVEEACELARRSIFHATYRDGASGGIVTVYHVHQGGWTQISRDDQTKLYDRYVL

Homo sapiens = species on record: Homo sapiens; experiment: To identify inhibition of the IFN signalling (Jak-Stat) pathway via expression of an eGFP reporter gene under the control of an IFN-stimulated response element (ISRE) containing MxA promoter.; assay type: functional; settings: 30 µM
[7] = target: T4, Tyrosyl-tRNA synthetase, putative (Trypanosoma cruzi (strain CL Brener)) (UniProt Q4DSP6); experiment: Trypanosoma cruzi tyrosyl tRNA synthetase (TcYRS) _High Tyrosine SOP; assay type: functional; settings: 30 µM; further: in the data most compounds retested in dose-response had high values
T4 sequence (whole entry): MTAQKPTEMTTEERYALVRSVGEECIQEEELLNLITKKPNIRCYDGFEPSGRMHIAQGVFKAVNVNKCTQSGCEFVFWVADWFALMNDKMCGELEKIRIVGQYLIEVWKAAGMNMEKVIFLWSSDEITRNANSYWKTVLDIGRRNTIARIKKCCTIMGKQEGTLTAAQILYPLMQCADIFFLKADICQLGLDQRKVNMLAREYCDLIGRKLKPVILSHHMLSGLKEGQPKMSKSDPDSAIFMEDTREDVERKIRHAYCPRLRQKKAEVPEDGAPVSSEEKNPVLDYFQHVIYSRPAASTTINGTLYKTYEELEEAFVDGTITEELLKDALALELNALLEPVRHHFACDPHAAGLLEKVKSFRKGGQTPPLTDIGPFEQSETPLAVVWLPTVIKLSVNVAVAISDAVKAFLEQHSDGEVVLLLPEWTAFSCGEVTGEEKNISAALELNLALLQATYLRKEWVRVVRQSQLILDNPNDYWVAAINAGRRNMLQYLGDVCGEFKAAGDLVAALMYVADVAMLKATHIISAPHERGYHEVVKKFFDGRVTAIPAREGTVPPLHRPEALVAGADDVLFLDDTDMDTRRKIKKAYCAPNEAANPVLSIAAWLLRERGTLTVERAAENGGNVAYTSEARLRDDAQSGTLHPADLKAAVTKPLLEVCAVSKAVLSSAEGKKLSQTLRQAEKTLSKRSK

[8] = target: T4, Tyrosyl-tRNA synthetase, putative (Trypanosoma cruzi (strain CL Brener)); experiment: Trypanosoma cruzi tyrosyl tRNA synthetase (TcYRS) SOP; assay type: functional; settings: 30 µM
[9] = target: Chromo domain-containing protein 1 (Saccharomyces cerevisiae (strain ATCC 204508 / S288c) (Baker's yeast)) (UniProt P32657); experiment: ScCHD-1 Enzyme Inhibition Assay; assay type: functional; settings: 30 µM; further: in the data most compounds retested in dose-response had high values
Chromo domain-containing protein 1 (Saccharomyces cerevisiae (strain ATCC 204508 / S288c) (Baker's yeast)), sequence (P32657 whole entry, the tested form may be a part): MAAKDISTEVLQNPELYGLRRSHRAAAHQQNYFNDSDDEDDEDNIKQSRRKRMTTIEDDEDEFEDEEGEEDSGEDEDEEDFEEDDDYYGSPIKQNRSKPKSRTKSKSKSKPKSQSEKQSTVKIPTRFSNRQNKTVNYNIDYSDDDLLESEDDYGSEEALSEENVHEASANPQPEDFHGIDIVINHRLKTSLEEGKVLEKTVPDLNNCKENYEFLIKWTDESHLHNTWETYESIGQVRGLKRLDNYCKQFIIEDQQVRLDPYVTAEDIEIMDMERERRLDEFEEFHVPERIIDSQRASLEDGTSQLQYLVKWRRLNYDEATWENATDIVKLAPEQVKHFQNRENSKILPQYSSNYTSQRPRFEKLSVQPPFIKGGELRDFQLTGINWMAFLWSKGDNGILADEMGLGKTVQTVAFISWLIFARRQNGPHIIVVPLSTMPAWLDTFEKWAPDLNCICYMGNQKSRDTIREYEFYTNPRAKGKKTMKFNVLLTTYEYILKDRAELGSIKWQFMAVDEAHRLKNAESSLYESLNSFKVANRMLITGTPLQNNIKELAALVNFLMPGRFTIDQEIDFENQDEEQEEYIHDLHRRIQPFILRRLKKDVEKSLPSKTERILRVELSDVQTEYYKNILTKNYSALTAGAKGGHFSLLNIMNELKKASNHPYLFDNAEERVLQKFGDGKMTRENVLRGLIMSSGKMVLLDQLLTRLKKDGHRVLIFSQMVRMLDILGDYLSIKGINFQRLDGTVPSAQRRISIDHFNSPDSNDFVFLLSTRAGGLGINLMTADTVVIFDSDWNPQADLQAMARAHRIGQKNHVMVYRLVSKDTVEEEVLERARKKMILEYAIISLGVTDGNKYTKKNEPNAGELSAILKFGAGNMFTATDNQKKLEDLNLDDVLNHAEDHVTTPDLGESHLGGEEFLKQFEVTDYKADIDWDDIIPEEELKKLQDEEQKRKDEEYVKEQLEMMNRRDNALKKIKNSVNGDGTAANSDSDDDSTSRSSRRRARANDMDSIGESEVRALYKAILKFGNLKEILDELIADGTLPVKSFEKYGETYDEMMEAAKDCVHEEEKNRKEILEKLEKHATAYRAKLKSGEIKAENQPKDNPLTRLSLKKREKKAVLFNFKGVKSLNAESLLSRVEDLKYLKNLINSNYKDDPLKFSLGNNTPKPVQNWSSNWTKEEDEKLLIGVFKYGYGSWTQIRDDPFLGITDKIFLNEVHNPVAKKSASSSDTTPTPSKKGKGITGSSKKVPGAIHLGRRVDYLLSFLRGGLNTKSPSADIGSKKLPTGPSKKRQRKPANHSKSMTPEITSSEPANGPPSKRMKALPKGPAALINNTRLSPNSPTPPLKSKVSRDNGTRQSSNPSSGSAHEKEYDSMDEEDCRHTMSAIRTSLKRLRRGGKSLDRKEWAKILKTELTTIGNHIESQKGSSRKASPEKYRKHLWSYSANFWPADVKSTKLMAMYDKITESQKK

Protein translocase subunit SecA (Escherichia coli (strain K12)), sequence (P10408 whole entry): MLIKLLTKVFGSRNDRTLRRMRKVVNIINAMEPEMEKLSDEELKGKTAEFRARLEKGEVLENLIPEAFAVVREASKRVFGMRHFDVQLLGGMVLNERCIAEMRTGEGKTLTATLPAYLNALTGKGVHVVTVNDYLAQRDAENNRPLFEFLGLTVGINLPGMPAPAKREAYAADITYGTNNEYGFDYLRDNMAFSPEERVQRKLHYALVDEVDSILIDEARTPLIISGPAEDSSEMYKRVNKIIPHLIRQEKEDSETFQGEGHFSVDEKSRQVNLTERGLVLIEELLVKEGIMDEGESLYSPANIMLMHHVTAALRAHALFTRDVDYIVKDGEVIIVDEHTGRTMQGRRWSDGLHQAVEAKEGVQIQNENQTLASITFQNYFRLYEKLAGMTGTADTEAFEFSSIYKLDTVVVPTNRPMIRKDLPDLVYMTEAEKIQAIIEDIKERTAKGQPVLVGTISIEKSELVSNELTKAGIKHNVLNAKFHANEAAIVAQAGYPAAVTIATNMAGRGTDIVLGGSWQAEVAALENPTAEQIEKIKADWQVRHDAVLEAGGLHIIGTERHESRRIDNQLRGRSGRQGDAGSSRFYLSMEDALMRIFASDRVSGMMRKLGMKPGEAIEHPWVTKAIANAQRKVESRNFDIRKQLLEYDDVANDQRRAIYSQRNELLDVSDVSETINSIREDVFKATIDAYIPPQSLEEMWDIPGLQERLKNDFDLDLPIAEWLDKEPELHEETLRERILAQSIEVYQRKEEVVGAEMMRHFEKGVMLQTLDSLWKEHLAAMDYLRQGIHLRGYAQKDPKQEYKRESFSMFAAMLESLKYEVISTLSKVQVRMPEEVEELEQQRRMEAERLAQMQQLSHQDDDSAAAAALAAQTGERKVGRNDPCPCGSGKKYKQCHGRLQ

Compound | Percent Effect [1] | Percent Effect [2] | Percent Effect [3] | Percent Effect [4] | Percent Effect (Trypanosoma cruzi) | Percent Effect [5] | Percent Effect [6] | Percent Effect (Homo sapiens) | Percent Effect [7] | Percent Effect [8] | Percent Effect [9]
CC(C)n1ncc2c1NC(=O)CC21C(=O)Nc2c(Cl)cccc21 (configuration not stated) | -1.42% | -1.33% | 3.7% | 7% | -0.393% | -6.87% | 0.185% | 34% | 1.06% | 2.56% | -2%
CCN1CC2(CC1=O)CN(C(C)=O)CCN(C(=O)c1ccco1)C2 (configuration not stated) | -1.61% | 5.48% | -6.62% | 5.12% | -0.595% | -4.79% | 5.05% | 4.81% | 1.04% | 3.7% | -1.88%
Cc1ccc(NC(=O)Nc2cnc(N3CCN(C)CC3)nc2)c(Cl)c1 | -1.85% | 13% | 2.69% | 2.29% | 2.27% | -5.81% | 5.22% | 6.92% | 6.35% | 11.5% | -9.57%
O=C1CC(c2ccccc2)c2snc(C(=O)O)c2N1 (configuration not stated) | -3.07% | 6.67% | -2.59% | -2.64% | 2.95% | 20.9% | 29.4% | 1.29% | 3.17% | 7.69% | -12%
Cc1noc(C(C)N2CCN(CCCN3CCCC3=O)CC2)n1 (configuration not stated) | -1.22% | 21.6% | 32.3% | 1.61% | 1.23% | -8.02% | 19.5% | 9.12% | 7.39% | 23.5% | -15.8%
CNC(=O)CC1CCN(Cc2nc(-c3cccc(Cl)c3)oc2C)CC1 | -1.83% | 8.11% | -6.08% | 19.1% | 4.05% | 0% | 20.2% | 4.01% | 5.82% | 9.76% | -2.39%
CSc1sc(NC(=O)Cc2c(C)nc(C)[nH]c2=O)nc1C | -6.26% | 7.89% | -7.94% | 7.61% | 5.83% | -2.68% | 6.18% | 7.45% | 7.35% | 12.2% | -12.2%
Cn1ccnc1-c1ccccc1C(=O)N1CCc2c(nc(N)[nH]c2=O)C1 | -3.72% | 7.79% | 3.19% | 4.47% | -2.06% | -6.9% | 16.8% | 5.31% | 4.3% | 11.1% | 3.09%
CCC(CC)c1cc(CNC(=O)N2CCOC(C)C2)on1 (configuration not stated) | -3.56% | -2.7% | -0.766% | -6.02% | -1.86% | 2.23% | -2.66% | 3.72% | 3.23% | 1.24% | 0.0369%
Cc1cc(CN2CCN(c3ccc4nncn4n3)C(C)C2)no1 (configuration not stated) | -6.67% | 20.8% | -6.96% | 14.4% | 5.8% | 4.63% | 11.2% | 19.6% | 9.71% | 21.9% | -10.9%
CCn1cnnc1CNC(=O)N1CCN(c2cccs2)CC1 | -8.91% | 5.2% | -16.1% | 14.9% | 14.2% | 1.78% | 24.3% | 7.4% | 26.2% | 12.2% | -5.95%
Cn1ccnc1CN1CCN(c2ccc(C#N)cc2F)CC1 | -4.37% | 21.6% | -10.5% | 15.7% | 3.44% | 4.25% | 11.1% | 17.8% | 6.93% | 23.2% | -6.24%
COCC(=O)N1CC[C@H]2C[C@H](C)O[C@@H]2C1 | -3.06% | 13.3% | 4.66% | -5.49% | 4.53% | -2.56% | 17.4% | -11.4% | 7.45% | 14.1% | -3.21%
CCCc1n[nH]c(C2CN(Cc3nnc(C4CC4)o3)CCO2)n1 (configuration not stated) | -3.64% | 5.06% | -4.65% | 2.18% | 4.25% | -1.9% | -0.409% | 3.77% | 3.45% | 8.86% | -0.679%
CN(Cc1nccs1)c1nc(-c2ccccn2)nc2c1CCNCC2 | -3.65% | -1.39% | -0.513% | -2.23% | 4.57% | -2.21% | 8.95% | 11.4% | 10.5% | 12.8% | -1.22%
O=C(C1CCCc2[nH]ncc21)N1CCCCCC1 (configuration not stated) | -3.72% | 5.41% | -4.75% | 2.71% | -2.64% | -1.24% | 11.2% | 0.454% | 2.15% | 6.17% | -3.22%
CCN(CCn1cccn1)Cc1nc(-c2cccs2)oc1C | -3.57% | -1.39% | 40.3% | -4.42% | 0.486% | 0.442% | 2.63% | 0.654% | 4.21% | 2.56% | 0.676%
